Results on five compounds are retold here after PubChem BioAssay.

Experiment [1] concerns PRMT1 (protein arginine N-methyltransferase 1). Nature of the experiment: PRMT1 binders on small-molecule microarrays, primary screen, biochemical, small-molecule microarray, 635 nm fluorescence (AID 1088).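 Note: binding of Prmt1 protein to compounds spotted on small-molecule microarray slides.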 Particulars: small-molecule microarray binding, higher = more signal.
A short description of experiment [2]: yeast growth modulation, basal conditions, primary screen, YJM789 clinical isolate, OD600, 24 h (AID 1089).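 Note: growth of clinical yeast isolate S. cerevisiae YJM 789 seeded 1000 cells per well; test concentration not given here.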 Particulars: S. cerevisiae YJM789 growth, higher = more signal, called active from +8 up or from −8 down.
A short description of experiment [3]: fission yeast growth modulation, primary screen, strain 972, OD600, 24 h, no modulator (AID 1090).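 Note: basal condition with compound alone and no growth modifier present; test concentration not given here.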 As to conditions: S. pombe 972 growth, higher = more signal, called active from +8 up or from −8 down.
The nature of experiment [4]: S. cerevisiae growth modulation with rapamycin, primary screen, strain BY4716, OD600, 96 h (AID 1091). Note: test concentration not given here. As to conditions: higher = more signal, called active from +8 up or from −8 down.
The target of experiment [5] is Torsin-1A-interacting protein 2 (Homo sapiens) (UniProt Q8NFQ8). The experiment is described as follows: LULL1 binders on small-molecule microarray, primary screen, cell lysate, human LULL1 lysate, 635/667 nm fluorescence (AID 1092).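 Note: probe is lysate of COS7 cells overexpressing human LULL1; score merges per-feature 667 nm fluorescence with signal-to-noise.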 As to conditions: hLULL1 lysate binding, 635 nm fluorescence, higher = more signal.
Chain of Torsin-1A-interacting protein 2 (Homo sapiens) (Q8NFQ8 whole entry, looked up): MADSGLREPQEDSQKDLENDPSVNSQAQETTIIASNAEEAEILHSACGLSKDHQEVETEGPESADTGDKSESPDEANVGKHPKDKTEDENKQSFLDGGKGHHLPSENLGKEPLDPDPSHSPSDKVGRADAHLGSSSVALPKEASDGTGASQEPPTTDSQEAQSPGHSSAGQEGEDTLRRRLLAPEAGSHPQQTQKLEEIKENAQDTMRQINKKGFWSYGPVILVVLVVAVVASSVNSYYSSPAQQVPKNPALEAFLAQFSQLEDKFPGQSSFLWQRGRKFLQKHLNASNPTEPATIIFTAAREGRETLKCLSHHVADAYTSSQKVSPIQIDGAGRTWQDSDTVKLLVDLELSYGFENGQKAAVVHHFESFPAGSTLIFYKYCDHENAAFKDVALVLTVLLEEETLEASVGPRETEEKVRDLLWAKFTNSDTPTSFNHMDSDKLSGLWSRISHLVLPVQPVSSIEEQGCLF
A short description of experiment [6]: E. coli growth modulation, two-sided OD650, primary screen, E. coli filamentation project, strain DRC41, 24 h (AID 1093).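 Note: MC1000 strain lacking acrAB efflux and sulA so SOS filamentation is blocked; test concentration not given here.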 As to conditions: OD650, 24 h, higher = more signal, called active from +8 up or from −8 down.
Experiment [7] in a line: small-molecule microarray binders of probe aLefty2, primary screen, biochemical, biotinylated probe, 635/667 nm fluorescence (AID 1094).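 Note: score merges spot fluorescence near 667 nm with spot signal-to-noise ratio.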 As to conditions: higher = more signal.
Experiment [8] relates to Noggin (protein binding on small-molecule microarray). Nature of the experiment: Noggin binders on small-molecule microarray, primary screen, biochemical, 635/667 nm fluorescence (AID 1095).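 Note: score merges 667 nm feature fluorescence with signal to noise over triplicate slides.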 As to conditions: 635 nm fluorescence, higher = more signal.
Experiment [9] addresses Neurogenic locus notch homolog protein 3 (Homo sapiens) (UniProt Q9UM47). The experiment is described as follows: NOTCH3 binders on small-molecule microarray, primary screen, biochemical, 635/667 nm fluorescence (AID 1096). As to conditions: NOTCH3 binding, 635 nm fluorescence, higher = more signal.
The nature of experiment [10]: small-molecule microarray binders of probe aEGFR, primary screen, biochemical, biotinylated probe, 635/667 nm fluorescence (AID 1097).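 Note: probe is a biotinylated anti-EGFR antibody binding compounds printed on slides; score combines fluorescence near 667 nm and signal to noise of each spot.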 As to conditions: higher = more signal.
Experiment [11] concerns Plasmodium falciparum Sir2 (PF13_0152, Sir2A). The experiment is described as follows: pfSir2 binders on small-molecule microarrays, primary screen, biochemical, small-molecule microarray, 635 nm fluorescence (AID 1098).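 Note: score merges spot fluorescence intensity with its signal-to-noise ratio.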 As to conditions: small-molecule microarray binding, fluorescence 635 nm; higher = more signal.
A short description of experiment [12]: small-molecule microarray binders of probe aDKK1, primary screen, biochemical, biotinylated probe, 635/667 nm fluorescence (AID 1099).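 Note: score merges 667nm spot fluorescence with signal to noise across triplicate slides; reference of the scale not given here.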 Particulars: higher = more signal.
A short description of experiment [13]: small-molecule microarray binders of probe aCHRDL2, primary screen, biochemical, biotinylated probe, 635/667 nm fluorescence (AID 1100). Particulars: higher = more signal.
Experiment [14] can be described thus: splicing luciferase reporter signal modulators, primary screen, spliceosome inhibition project, cell-based, HEK293, splice +/- reporter (AID 1101).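 Note: HEK293 cells carrying a splicing-competent luciferase reporter gene; test concentration not given here.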 Particulars: luminescence, 24 h, higher = more signal, called active from +8 up or from −8 down.
Experiment [15] concerns the target Fibroblast growth factor 10 (Homo sapiens) (UniProt O15520). The experiment is described as follows: FGF10 binders on small-molecule microarrays, primary screen, biochemical, small-molecule microarray, 635 nm fluorescence (AID 1102). As to conditions: FGF10 binding, fluorescence 635 nm, higher = more signal.
Experiment [16] deals with glycogen synthase kinase-3 (GSK3A per assay name; protocol says GSK3B). Nature of the experiment: GSK3 binders on small-molecule microarrays, primary screen, biochemical, small-molecule microarray, 635 nm fluorescence, GSK3A (AID 1103). Note: the record names both GSK3A and GSK3B. Particulars: small-molecule microarray binding, fluorescence 635 nm; higher = more signal.
Experiment [17] deals with Epidermal growth factor receptor (Homo sapiens) (UniProt P00533). The experiment is described as follows: EGFR binders on small-molecule microarrays, primary screen, biochemical, small-molecule microarray, 635 nm fluorescence (AID 1104).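 Note: score merges 667 nm emission intensity with spot signal to noise over triplicate slides.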 As to conditions: EGFR binding, higher = more signal.
Chain of Epidermal growth factor receptor (Homo sapiens) (P00533 whole entry, looked up): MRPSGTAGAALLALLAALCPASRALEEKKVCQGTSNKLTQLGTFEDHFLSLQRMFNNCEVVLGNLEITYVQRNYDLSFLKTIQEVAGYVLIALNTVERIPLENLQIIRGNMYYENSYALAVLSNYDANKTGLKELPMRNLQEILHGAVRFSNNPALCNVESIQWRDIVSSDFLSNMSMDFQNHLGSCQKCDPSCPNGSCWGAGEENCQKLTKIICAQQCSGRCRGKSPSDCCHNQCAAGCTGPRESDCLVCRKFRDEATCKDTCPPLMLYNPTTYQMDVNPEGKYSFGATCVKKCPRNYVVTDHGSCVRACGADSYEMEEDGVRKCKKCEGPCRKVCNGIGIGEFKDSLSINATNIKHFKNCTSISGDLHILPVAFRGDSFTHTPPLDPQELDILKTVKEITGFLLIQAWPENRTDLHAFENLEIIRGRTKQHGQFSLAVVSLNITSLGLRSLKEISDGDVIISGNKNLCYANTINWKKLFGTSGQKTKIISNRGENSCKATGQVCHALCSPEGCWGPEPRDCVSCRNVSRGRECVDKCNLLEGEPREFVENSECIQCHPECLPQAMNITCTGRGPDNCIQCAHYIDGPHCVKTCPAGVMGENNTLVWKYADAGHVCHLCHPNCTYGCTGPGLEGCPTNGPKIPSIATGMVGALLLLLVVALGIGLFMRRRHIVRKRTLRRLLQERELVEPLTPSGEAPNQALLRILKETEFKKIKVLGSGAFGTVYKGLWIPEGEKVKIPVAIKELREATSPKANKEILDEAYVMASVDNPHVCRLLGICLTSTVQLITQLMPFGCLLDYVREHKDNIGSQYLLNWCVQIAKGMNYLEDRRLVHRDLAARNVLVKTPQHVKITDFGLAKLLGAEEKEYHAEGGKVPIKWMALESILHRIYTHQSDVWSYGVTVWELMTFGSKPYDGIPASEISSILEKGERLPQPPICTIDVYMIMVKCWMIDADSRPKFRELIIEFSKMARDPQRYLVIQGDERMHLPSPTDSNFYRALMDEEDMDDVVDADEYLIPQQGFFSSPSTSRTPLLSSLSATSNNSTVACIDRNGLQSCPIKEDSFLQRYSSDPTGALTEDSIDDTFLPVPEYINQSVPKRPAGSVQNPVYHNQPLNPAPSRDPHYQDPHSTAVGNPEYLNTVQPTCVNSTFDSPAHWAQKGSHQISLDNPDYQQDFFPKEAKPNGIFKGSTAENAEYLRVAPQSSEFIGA
Experiment [18] addresses Follistatin-related protein 3 (Homo sapiens) (UniProt O95633). Nature of the experiment: FSTL3 binders on small-molecule microarrays, primary screen, biochemical, small-molecule microarray, 635 nm fluorescence (AID 1105).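 Note: score merges emission near 667 nm and signal to noise per printed spot across three slides.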 As to conditions: FSTL3 binding, higher = more signal.
Experiment [19] addresses Dickkopf-related protein 1 (Homo sapiens) (UniProt O94907). The experiment is described as follows: DKK1 binders on small-molecule microarrays, primary screen, biochemical, small-molecule microarray, 635 nm fluorescence scan (AID 1106).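 Note: score merges emission near 667 nm with signal to noise over three replicate slides.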 Particulars: DKK1 binding, higher = more signal.
Experiment [20] has as its system Inhibin beta A chain (activin A). The experiment is described as follows: INHBA (activin A) binders on microarrays, primary screen, biochemical, small-molecule microarray, 635 nm fluorescence scan (AID 1107).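 Note: mouse activin A protein probed at 4.33 µg/mL on printed slides; score merges bound-protein fluorescence near 667 nm with spot signal-to-noise.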 Particulars: small-molecule microarray binding, higher = more signal.

Active and inactive are the calls of the source.

Chain of Fibroblast growth factor 10 (Homo sapiens) (O15520 whole entry, looked up): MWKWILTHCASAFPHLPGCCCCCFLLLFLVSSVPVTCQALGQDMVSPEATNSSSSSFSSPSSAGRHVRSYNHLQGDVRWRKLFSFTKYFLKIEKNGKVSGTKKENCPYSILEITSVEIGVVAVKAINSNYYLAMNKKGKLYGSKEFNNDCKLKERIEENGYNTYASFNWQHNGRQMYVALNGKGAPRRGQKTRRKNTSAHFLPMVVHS
Chain of Neurogenic locus notch homolog protein 3 (Homo sapiens) (Q9UM47 whole entry, looked up): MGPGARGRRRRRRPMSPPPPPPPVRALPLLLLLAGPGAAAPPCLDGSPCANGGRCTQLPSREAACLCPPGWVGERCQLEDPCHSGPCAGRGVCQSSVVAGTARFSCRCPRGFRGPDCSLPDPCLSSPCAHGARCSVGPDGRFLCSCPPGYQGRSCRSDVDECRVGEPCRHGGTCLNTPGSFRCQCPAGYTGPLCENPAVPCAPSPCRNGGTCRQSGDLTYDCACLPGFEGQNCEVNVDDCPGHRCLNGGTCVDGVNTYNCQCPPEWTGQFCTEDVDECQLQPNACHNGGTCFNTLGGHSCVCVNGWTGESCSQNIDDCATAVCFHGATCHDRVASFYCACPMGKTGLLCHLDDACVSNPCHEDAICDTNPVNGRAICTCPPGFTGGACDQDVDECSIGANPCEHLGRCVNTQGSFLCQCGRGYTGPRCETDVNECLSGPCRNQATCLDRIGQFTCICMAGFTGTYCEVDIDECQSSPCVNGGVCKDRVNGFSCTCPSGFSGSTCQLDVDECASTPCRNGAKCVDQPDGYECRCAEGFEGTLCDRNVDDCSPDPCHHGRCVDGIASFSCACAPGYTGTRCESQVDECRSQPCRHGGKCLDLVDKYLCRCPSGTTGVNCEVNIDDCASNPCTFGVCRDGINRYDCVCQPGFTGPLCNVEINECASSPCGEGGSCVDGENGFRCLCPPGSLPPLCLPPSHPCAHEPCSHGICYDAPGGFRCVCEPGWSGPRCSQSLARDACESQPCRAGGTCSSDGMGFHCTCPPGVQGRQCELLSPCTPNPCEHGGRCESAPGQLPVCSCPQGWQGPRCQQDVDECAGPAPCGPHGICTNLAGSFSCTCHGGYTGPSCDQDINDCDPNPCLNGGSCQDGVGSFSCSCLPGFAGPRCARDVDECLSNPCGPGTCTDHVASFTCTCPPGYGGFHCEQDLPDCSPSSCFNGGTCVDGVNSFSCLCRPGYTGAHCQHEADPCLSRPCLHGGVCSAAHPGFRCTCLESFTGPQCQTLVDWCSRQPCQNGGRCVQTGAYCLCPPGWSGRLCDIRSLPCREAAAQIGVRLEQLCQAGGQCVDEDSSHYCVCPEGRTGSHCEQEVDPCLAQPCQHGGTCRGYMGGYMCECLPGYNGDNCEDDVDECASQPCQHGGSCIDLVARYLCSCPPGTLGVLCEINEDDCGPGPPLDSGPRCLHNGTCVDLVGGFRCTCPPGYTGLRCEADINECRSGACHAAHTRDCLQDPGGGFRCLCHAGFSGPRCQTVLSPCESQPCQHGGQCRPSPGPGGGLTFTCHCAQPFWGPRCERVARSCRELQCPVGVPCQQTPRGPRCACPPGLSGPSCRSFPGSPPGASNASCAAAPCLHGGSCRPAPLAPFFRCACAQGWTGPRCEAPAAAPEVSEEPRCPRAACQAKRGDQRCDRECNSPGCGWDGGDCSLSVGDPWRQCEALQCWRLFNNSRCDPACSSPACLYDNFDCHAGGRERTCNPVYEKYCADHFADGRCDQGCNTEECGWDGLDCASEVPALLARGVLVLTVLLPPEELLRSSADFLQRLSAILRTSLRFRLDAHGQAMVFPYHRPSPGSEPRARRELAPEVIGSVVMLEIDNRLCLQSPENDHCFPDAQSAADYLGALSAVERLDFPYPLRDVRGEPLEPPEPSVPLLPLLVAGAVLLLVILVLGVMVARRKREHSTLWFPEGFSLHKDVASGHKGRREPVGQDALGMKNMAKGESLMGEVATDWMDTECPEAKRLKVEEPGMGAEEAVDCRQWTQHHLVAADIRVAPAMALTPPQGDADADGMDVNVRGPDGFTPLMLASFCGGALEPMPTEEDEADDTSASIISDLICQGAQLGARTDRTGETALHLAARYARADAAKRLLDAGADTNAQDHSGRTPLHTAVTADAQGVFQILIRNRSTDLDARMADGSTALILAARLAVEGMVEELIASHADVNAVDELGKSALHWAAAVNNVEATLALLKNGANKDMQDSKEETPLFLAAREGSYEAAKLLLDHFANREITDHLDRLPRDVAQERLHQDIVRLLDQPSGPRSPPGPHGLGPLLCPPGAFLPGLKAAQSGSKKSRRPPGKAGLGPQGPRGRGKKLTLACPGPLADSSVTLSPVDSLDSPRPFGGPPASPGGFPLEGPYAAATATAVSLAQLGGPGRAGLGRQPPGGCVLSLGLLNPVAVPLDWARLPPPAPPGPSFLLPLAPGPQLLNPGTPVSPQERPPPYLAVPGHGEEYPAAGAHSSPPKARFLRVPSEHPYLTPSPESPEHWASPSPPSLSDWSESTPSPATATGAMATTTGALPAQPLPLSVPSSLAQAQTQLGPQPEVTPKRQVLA
Chain of Dickkopf-related protein 1 (Homo sapiens) (O94907 whole entry, looked up): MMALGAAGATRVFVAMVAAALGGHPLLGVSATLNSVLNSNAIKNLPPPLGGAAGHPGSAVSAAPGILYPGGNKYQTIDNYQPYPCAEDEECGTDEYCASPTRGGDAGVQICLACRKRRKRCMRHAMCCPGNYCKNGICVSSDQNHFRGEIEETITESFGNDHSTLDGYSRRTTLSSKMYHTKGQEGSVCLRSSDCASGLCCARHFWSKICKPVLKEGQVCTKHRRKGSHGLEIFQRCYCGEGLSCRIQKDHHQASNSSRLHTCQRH
Chain of Follistatin-related protein 3 (Homo sapiens) (O95633 whole entry, looked up): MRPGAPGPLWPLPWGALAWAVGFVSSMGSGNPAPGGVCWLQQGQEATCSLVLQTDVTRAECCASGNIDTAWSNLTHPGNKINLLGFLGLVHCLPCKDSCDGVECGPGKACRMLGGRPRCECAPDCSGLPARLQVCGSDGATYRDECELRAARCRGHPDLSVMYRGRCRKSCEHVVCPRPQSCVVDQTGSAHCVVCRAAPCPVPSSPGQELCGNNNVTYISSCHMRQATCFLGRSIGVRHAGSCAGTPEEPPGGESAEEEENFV

Turning to `CCOC(=O)C1=CC[C@@H](c2ccc([N+](=O)[O-])cc2)N(S(=O)(=O)c2ccc(C)cc2)[C@H]1c1ccccc1`, the composite z-score in experiment [1] came to 1.54; in [5], 2.98; in [7], 0.0511; in experiment [8], 1.02; in experiment [9] it was 1.14; in experiment [10] it was 0.202. Moreover, the composite z-score in [11] came out at 0.992; in experiment [12], 0.291; in experiment [13] it was 0.304; in experiment [15], 1.21; in [16], 0.154; in [17], 0.764. For the same compound, the composite z-score in [18] was found to be 1.26; in experiment [19], 0.293; in experiment [20] it was 0.521. In addition, the z-score is 0.792 (inactive) in experiment [2]; 1.45 (inactive) in experiment [3]; 3.16 (inactive) in experiment [4]; 0.413 (inactive) in [6]; -0.8 (inactive) in [14].

Regarding `CCOC(=O)C1=CC[C@@H](c2cc(Cl)ccc2Cl)N(S(=O)(=O)c2ccc(C)cc2)[C@H]1c1ccc(OC)cc1`, the composite z-score is -0.393 in [1]; 0.506 in [5]; 0.754 in [7]; -0.546 in experiment [8]; -0.329 in experiment [9]; 0.379 in experiment [10]. Moreover, the composite z-score in experiment [11] is 0.391; in experiment [12] it was 0.987; in experiment [13], 1.13; in [15], 0.462; in experiment [16] it was -0.239; in [17], -0.36. The composite z-score in experiment [18] is -0.0732; in experiment [19], -0.295; in experiment [20] it was 1.56. Also, the z-score in experiment [2] was 1.31 (inactive); in experiment [3], 2.17 (inactive); in [4], 1.43 (inactive); in experiment [6], -0.0891 (inactive); in experiment [14], -0.381 (inactive).

Turning to `CCOC(=O)C[C@H]1[C@H](OC(=O)c2ccc(-c3ccccc3)cc2)[C@@H](NC(=O)C2CCCCC2)c2cc(OCCCO)ccc2N1C(=O)c1ccccc1`, the composite z-score was 0.5 in [1]; 1.44 in experiment [5]; -0.13 in [7]; 0.714 in experiment [8]; 0.855 in experiment [9]; -0.113 in experiment [10]. The composite z-score in experiment [11] was 0.3; in experiment [12], -0.141; in experiment [13], -0.464; in experiment [15] it was 0.616; in [16] it was 0.258; in experiment [17] it was 0.0979. Further, the composite z-score worked out at 0.584 in experiment [18], 0.237 in [19] and 0.117 in experiment [20]. Moreover, the z-score was 0.285 (inactive) in [2]; 0.881 (inactive) in experiment [3]; 1.29 (inactive) in [4]; -0.964 (inactive) in experiment [6]; -0.0213 (inactive) in experiment [14].

Consider `COCC(=C=CC[C@H](O)c1ccc(OCCO)cc1)C[C@H](O)COCc1ccccc1`, for which the composite z-score in experiment [1] was 1.51; in experiment [5], 1.64; in [7], -0.298; in experiment [8], 1.4; in experiment [9] it was 0.573; in [10] it was -0.02. In addition, the composite z-score in experiment [11] is 1.56; in experiment [12], -0.199; in experiment [13] it was -0.228; in experiment [15] it was 0.605; in experiment [16], 0.351; in experiment [17], 0.291. In addition, the composite z-score in experiment [18] came to 0.944; in experiment [19], 0.462; in experiment [20] it was 0.928. Moreover, the z-score in [2] is -1.49 (inactive); in experiment [3], -1.44 (inactive); in experiment [4], -0.885 (inactive); in [6], 0.825 (inactive); in experiment [14], -1.11 (inactive).

As to `O=C1OCCC=C[C@H]2OC34C=CCN(c5ccc(Cl)cc5)C(=O)[C@H]3N(CCCCCO)C(=O)[C@@H]4C12` (stereo not given in full), the composite z-score was 0.536 in experiment [1]; 2.68 in [5]; 0.0636 in experiment [7]; -0.261 in experiment [8]; 0.0841 in [9]; -0.0671 in experiment [10]. The composite z-score in experiment [11] was 1.87; in experiment [12], -0.0263; in [13], 0.255; in experiment [15] it was -0.315; in experiment [16], 0.0788; in experiment [17], -0.935. The composite z-score is -0.713 in [18], -0.172 in [19] and 0.883 in experiment [20]. In addition, the z-score in experiment [2] is -0.579 (inactive); in experiment [3] it was -1.99 (inactive); in experiment [4], -0.54 (inactive); in [6] it was 1.71 (inactive); in [14], -0.443 (inactive).
